Measurements taken from PubChem BioAssay (Tox21).
Active and inactive are the calls of the source. Where a call stands in place of a potency, no number is given. Calls come from the whole dose curve.

What follows are molecules tested against Androgen receptor (Homo sapiens) (UniProt P10275) (assay: qHTS assay to identify small molecule agonists of the androgen receptor (AR) signaling pathway in the presence of an antagonist (AID 1259381; note: nearly all actives have a fitted effect of over 15% in size)). Conditions: MDA-kb2 MMTV-luciferase, AR agonist + nilutamide, 16 h; series mostly up to 92.4 µM.
Chain of Androgen receptor (Homo sapiens) (P10275 whole entry, looked up): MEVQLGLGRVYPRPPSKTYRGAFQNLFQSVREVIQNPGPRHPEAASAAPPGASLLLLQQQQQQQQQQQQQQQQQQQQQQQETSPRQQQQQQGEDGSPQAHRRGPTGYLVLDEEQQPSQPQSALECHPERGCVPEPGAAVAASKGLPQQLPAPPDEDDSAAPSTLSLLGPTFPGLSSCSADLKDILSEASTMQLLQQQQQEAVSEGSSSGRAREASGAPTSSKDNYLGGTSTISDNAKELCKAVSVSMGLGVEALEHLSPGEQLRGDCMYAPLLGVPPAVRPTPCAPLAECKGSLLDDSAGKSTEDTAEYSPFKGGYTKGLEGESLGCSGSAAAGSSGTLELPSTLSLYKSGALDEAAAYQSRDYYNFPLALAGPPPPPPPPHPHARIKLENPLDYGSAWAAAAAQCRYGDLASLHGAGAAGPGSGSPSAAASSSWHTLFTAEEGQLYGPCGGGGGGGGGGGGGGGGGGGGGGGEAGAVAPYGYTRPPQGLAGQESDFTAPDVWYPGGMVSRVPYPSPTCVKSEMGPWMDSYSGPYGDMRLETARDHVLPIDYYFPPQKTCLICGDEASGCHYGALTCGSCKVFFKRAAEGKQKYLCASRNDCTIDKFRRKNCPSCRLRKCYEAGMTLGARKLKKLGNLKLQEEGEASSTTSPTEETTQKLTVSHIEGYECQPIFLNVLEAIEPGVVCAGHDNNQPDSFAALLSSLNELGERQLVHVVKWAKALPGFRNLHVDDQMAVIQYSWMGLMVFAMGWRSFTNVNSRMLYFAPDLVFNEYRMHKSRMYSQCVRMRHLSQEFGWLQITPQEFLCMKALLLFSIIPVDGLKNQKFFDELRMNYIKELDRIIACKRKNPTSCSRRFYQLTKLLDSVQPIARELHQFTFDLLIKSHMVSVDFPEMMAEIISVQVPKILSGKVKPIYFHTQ
Text: National Center for Advancing Translational Sciences [NCATS] NIH Chemical Genomics Center [NCGC] U.S. Environmental Protection Agency [EPA] National Institutes of Environmental Health Sciences [NIEHS] National Toxicology Program [NTP] Assay overview: Androgen receptor (AR) is an important member of nuclear receptor family. Its signaling plays a critical role in AR-dependent prostate cancer and other androgen related diseases. Considerable attention has been given in the past decades to develop methods to study and screen for the environmental chemicals that have the potential to interfere with metabolic homeostasis, reproduction, developmental and behavioral functions. Therefore AR binding assay for screening against androgen agonists and antagonists can be used to identify potential endocrine disruptors. MDA-kb2 cells (from ATCC, deposited by Wilson et al.) are human breast carcinoma cells that were stably transfected with a luciferase reporter gene under control of the MMTV promoter that contains response elements for both androgen receptor (AR) and glucocorticoid receptor (GR). This particular screening for measuring luciferase reporter gene activity using MDA-kb2 cells against Tox21 10K library compounds is a confirmation study on agonist mode screening in the presence of AR-antagonist compound (Nilutamide) at 3.0uM final concentration.
Assay Protocol Summary: MDA-kb2 cells (cells cultured without CO2) were dispensed at 3,000 cells/well in 4uL of culture medium into white wall/solid-bottom 1536-well plates (Corning Life Sciences, Corning, NY) using a Multidrop Combi (Thermo Fisher Scientific Inc., Waltham, MA) dispenser. The assay plates were incubated at 37C and 0% CO2 for 5hr. One uL of 3.0uM (final concentration) Nilutamide or assay buffer was added using two separate tips of Flying Reagent Dispenser (FRD, Aurora Discovery, San Diego, CA). Then 23nL of compounds dissolved in DMSO at 15 concentrations and positive controls were transferred to the assay plates using a Pintool station (Wako, San Diego, CA). The assay plates were incubated at 37C and 0% CO2 for 16hr. For luciferase read, 4uL/well ONE-Glo reagent (Promega Corporation, Madison, WI) was added to each well of the assay plates using FRD. After 30min incubation at room temperature, the luminescence signal was measured using a ViewLux plate reader (PerkinElmer, Shelton, CT).
Potency is the fitted concentration of half-maximal effect.

| SMILES | Potency |
| --- | --- |
| Cc1ccc(-c2c(Cl)nc(C#N)n2S(=O)(=O)N(C)C)cc1 | inactive |
| N#Cc1cc(I)c(O)c(I)c1 | inactive |
| Brc1ccccc1 | inactive |
| Cc1cc(=O)[nH]o1 | inactive |
| O=NN1CCCCCC1 | inactive |
| CS/C(C)=N/OC(=O)N(C)SN(C)C(=O)O/N=C(\C)SC | inactive |
| CCCCC(CC)COP(=O)(Oc1ccccc1)Oc1ccccc1 (stereo not given) | inactive |
| COP(=S)(Oc1cc(Cl)c(Br)cc1Cl)c1ccccc1 (stereo not given) | inactive |
| II | inactive |
| CO/N=C(/C(=O)OC)c1ccccc1COc1ccccc1C | inactive |
| CCCCCC[N+](=O)[O-] | inactive |
| O=C(CCl)c1ccc(Cl)cc1Cl | inactive |
| C[N+](C)(C)CCCl | inactive |
| CCCCC(O)(Cn1cncn1)c1ccc(Cl)cc1Cl (stereo not given) | inactive |
| S=C=NCc1ccccc1 | inactive |
| ClCc1cccc(Cl)c1 | inactive |
| C[C@@H]1CC[C@H]2[C@@H](C)C(=O)O[C@@H]3O[C@@]4(C)CC[C@@H]1[C@]32OO4 | inactive |
| COC(C)(C)CCC[C@H](C)C/C=C/C(C)=C/C(=O)OC(C)C | inactive |
| CC(=O)NC1CCSC1=O (stereo not given) | inactive |
| NCCCNCCCN | inactive |

| SMILES | Potency |
| --- | --- |
| c1ccc(C2CC2)c(OCC2=NCCN2)c1 | inactive |
| c1cc2ccc3cccc4ccc(c1)c2c34 | inactive |
| CCOC(=O)COc1cc(-c2nn(C)c(OC(F)F)c2Cl)c(F)cc1Cl | inactive |
| COC1=CC(=O)O[C@@H](CCc2ccccc2)C1 | inactive |
| O=S1OC[C@@H]2[C@H](CO1)[C@]1(Cl)C(Cl)=C(Cl)[C@@]2(Cl)C1(Cl)Cl (stereo not given in full) | inactive |
| COP(=S)(OC)Oc1cc(Cl)c(I)cc1Cl | inactive |
| Cl/C=C\C[N+]12CN3CN(CN(C3)C1)C2 | inactive |
| C=CCOC(C)=O | inactive |
| Sc1ccccc1Cl | inactive |
| CCCCN(N=O)C(=N)N[N+](=O)[O-] | inactive |
| O=S1(=O)OC(c2cc(Br)c(O)c(Br)c2)(c2cc(Br)c(O)c(Br)c2)c2ccccc21 | inactive |
| O=C(C(Cl)(Cl)Cl)C(Cl)(Cl)Cl | inactive |
| C[C@]12CC[C@H]3[C@@H](CCC4=CC(=O)CC[C@@H]43)[C@@H]1CC[C@@H]2OC(=O)CCC1CCCCC1 | 0.0422 µM (active) |
| OC(c1ccc(Cl)cc1)(c1ccc(Cl)cc1)c1cccnc1 | inactive |
| C=CC(=O)NCNC(=O)C=C | 48.6 µM (active) |
| CCOP(=S)(OCC)Oc1cc(Cl)c(Br)cc1Cl | inactive |
| CC(C)=CCOc1c2occc2cc2ccc(=O)oc12 | inactive |
| O=C(NC(=O)c1c(F)cccc1F)Nc1cc(Cl)c(Oc2ncc(C(F)(F)F)cc2Cl)c(Cl)c1 | inactive |
| CCOP(=S)(OCC)Oc1nc(Cl)c(Cl)cc1Cl | inactive |
| NS(=O)(=O)C(F)(F)C(F)(F)C(F)(F)C(F)(F)C(F)(F)C(F)(F)C(F)(F)C(F)(F)F | inactive |
